Here are results for 40 compounds from PubChem BioAssay AID1259423 (Fisher Drug Discovery Resource Center, 2018).

In this experiment the test system is Aedes aegypti neuropeptide Y-like receptor 7 (NPYLR7). Put plainly: agonists of mosquito NPYLR7 receptor, primary screen, cell-based, Aedes aegypti, calcium fluorescence, mosquito biting behavior (AID 1259423).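 Note: 0% = vehicle and 100% = reference agonist at the receptor.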 As to conditions: HEK293T NPYLR7/Galpha15, GCaMP6s calcium fluorescence, at 10 µM, stronger effect = higher value.
[1] abbreviates: measured here: Max-Min RFU normalised activation.

Structures are written as SMILES. Several values for one entry are separate records, joined by “and”; a condition that tells them apart may be missing. Equal values may be shown once. The whole screen tested about 270,000 compounds, of which about 410 (0.15%) were called active. Cut-off read from the data, not from the text of the source: active = activation above about 40%; inactive = the rest, inconclusive results apart. Only a selection was taken, and actives are over-represented in it overall.

In the case of `COc1ccc(C(CC(=O)N(C)Cc2cnccn2)c2ccccc2)cc1` (stereo not given), the activation was 16% (inactive). Moreover, the activation under setting [1] was 4.14%.
The corresponding values for `Cc1nn(C)cc1N1C(=O)c2cccc3c([N+](=O)[O-])ccc(c23)C1=O` are -4.56% (inactive) and -14.9%.
Turning to `COc1cc2c(cc1OC)C(c1ccccc1)N(C(=O)c1cc3c(s1)-c1ccccc1OC3)CC2` (stereo not given), the activation was -0.991% (inactive). Besides, the activation under setting [1] amounted to 6.66%.
`N#C/C(=C/c1cn(-c2ccccc2)nc1-c1ccco1)c1nc2ccccc2c(=O)[nH]1`: the activation is 11.8% (inactive). Moreover, under setting [1], the activation was found to be 10.5%.
The corresponding values for `CCc1nc2c(OCC=C(C)C)cccn2c1N(C)C(=O)c1ccco1` are 6.84% (inactive) and -5.05%.
As for `COc1ccc(C=C2SC(=S)NC2=O)cc1OC`, the activation is 1.47% (inactive). Further, under setting [1], the activation was 3.32%.
For the compound `CC[C@H]1CN(Cc2cc(Cl)cc(OC)c2OC)CC[C@@]1(C)O`, the activation is -5.14% (inactive). The activation under setting [1] came out at -11.2%.
The corresponding values for `CN(Cc1ncc[nH]1)C1CCN(c2ccc3c(c2)OCO3)CC1` are -10.3% (inactive) and -10.5%.
For `COc1ccc(NCc2cccc(F)c2)cc1N1CCOC1=O`, the activation is 11.9% (inactive) and 1.76% (inactive). The activation under setting [1] is 10.7% and -0.214%.
For `O=c1oc2c(Cl)cc(Cl)cc2cc1-c1nnc(Nc2ccccc2F)s1`, the activation was 3.96% (inactive). Moreover, the activation under setting [1] was determined as 1.58%.
Take `Cc1ccc(NC(=O)Cn2cnc3sc4c(c3c2=O)CCC4)c(F)c1`: the activation is -14.9% (inactive). Moreover, the activation under setting [1] was -15.4%.
As for `CCCCNc1ncnc2sc3c(c12)CCC(C)C3` (stereo not given), the activation is 1.78% (inactive). Moreover, the activation under setting [1] amounted to 2.41%.
`Cc1ccc(Sc2ncccc2C(=O)N2CCN(c3nccc(-c4cccc(C(F)(F)F)c4)n3)CC2)cc1`: the activation is 14% (inactive). Also, the activation under setting [1] was found to be 18.9%.
`CCC(N)(C(=O)OC)c1ccccc1` (stereo not given): the activation was 8.89% (inactive). Besides, the activation under setting [1] amounted to 3.04%.
The corresponding values for `CCCc1cc(=O)n2[nH]c(C)c(-c3cccc4ccccc34)c2n1` are -15.2% (inactive) and -20.4%.
As for `COc1c(C=NNC(=O)c2cc(Br)ccc2O)sc2ccccc12`, the activation is -6.22% (inactive). Also, the activation under setting [1] is -11.5%.
Turning to `COc1cccc(/C=C2\Oc3c(ccc4c3CN(Cc3ccncc3)CO4)C2=O)c1`, the activation was 66.8% (active). Also, the activation under setting [1] stood at 55.3%.
As for `Cc1cc(C)cc(C(O)C(F)(F)F)c1` (stereo not given), the activation was 4.04% (inactive) and 3.71% (inactive). For the same compound, the activation under setting [1] is 3.27% and 11.4%.
With `CC(C(=O)O)N1C(=O)/C(=C/c2ccc(N(C)C)cc2)SC1=S` (stereo not given), the activation was 64.5% (active). For the same compound, the activation under setting [1] worked out at 54.2%.
`Cc1ccc(CCC(=O)N2CCOC3(CNCCOC3)C2)cc1C` (stereo not given): the activation was 5.94% (inactive). The activation under setting [1] is 6.1%.
The corresponding values for `N#Cc1cc2cc(Cl)cc(Cl)c2oc1=O` are 189% (active) and 162%.
As for `CCn1c(C2CCN(CCC3=C(C)CCCC3(C)C)CC2)nn(C)c1=O`, the activation was 14.4% (inactive). In addition, the activation under setting [1] stood at 4.06%.
In the case of `Cc1ccc(CN(Cc2ccc(F)cc2)C(=O)CNCCN2CCOCC2)s1`, the activation was 56.1% (active). Also, the activation under setting [1] stood at 58%.
Regarding `COc1cccc(CSc2nnc(CNC(=O)Nc3cc(OC)cc(OC)c3)n2-c2ccc([N+](=O)[O-])cc2)c1`, the activation is 22.3% (inactive). Moreover, under setting [1], the activation is 16.8%.
With `COCCNCC(=O)N(Cc1ccccc1)Cc1ccc(C)s1`, the activation was -5.15% (inactive). For the same compound, the activation under setting [1] came out at -13.2%.
With `Cn1cc(NC(=O)Nc2cccc(N3CCCCCC3)c2)cn1`, the activation was 8.13% (inactive). For the same compound, under setting [1], the activation came out at 3.07%.
As for `COC(=O)C1=C(NC(=O)CSCc2ccccc2)CCS1`, the activation is -1% (inactive). Moreover, the activation under setting [1] is -1.58%.
The matching figures for `O=C1Nc2ccccc2C1=NN=C(C(=O)c1ccccc1)c1ccccc1`: 11.7% (inactive) and 10.9%.
Turning to `COc1ccc(CC(=O)N(Cc2nc3cc(Cl)ccc3o2)C2CCCC2)cc1OC`, the activation was 4.51% (inactive). The activation under setting [1] was determined as -5.03%.
The matching figures for `Cc1ccc(F)c(-n2nnnc2CSCC(=O)NC(C)(C)C)c1`: 1.4% (inactive) and 3.68%.
The matching figures for `O=C(NCC1CCCO1)c1cccc(Nc2c(Oc3cccc(Cl)c3)cnn(-c3ccccc3)c2=O)c1` (stereo not given): 0.00562% (inactive) and 12.8%.
`N#CC(=C(O)CSc1ccc2c(c1)OCCO2)c1nc2ccccc2[nH]1`: the activation was 5.29% (inactive). Also, under setting [1], the activation is 3.43%.
Turning to `CN(Cc1ccccc1)C1(C(=O)NCC2COCCO2)Cc2ccccc2C1` (stereo not given), the activation is 2.27% (inactive). Moreover, the activation under setting [1] was -0.863%.
On to `CN1CCOC(CCNC(=O)CCC(=O)N2CCCCCC2)C1` (stereo not given), for which the activation was 1.36% (inactive). Under setting [1], the activation was -0.93%.
As to `COc1ccc(N2C(=O)/C(=C\c3ccc(N(C)C)cc3)SC2=S)cc1`, the activation was -3.18% (inactive). In addition, the activation under setting [1] worked out at -7.36%.
On to `O=C(c1cnn(-c2ccccc2)n1)N1CCCC(COCc2ccccc2)C1` (stereo not given), for which the activation was 97.3% (active). Further, the activation under setting [1] amounted to 92.7%.
The matching figures for `CCCc1nc(N2CCCN(c3ncccn3)CC2)c2cnn(C)c2n1`: -2.57% (inactive) and -6.77%.
The matching figures for `N#C/C(=C\c1ccc2noc(-c3ccccc3)c2c1)C(=O)Nc1ccccc1C#N`: 22.3% (inactive) and 18.1%.
On to `CCOC(=O)C(C)Sc1ccc(NC(=O)C(C)C)nn1` (stereo not given), for which the activation is 0.376% (inactive). Moreover, the activation under setting [1] is -0.597%.
As to `CCOc1ccc(/C=C(\C#N)c2[nH]nc(N)c2C#N)cc1OCC`, the activation was -1.82% (inactive). Besides, the activation under setting [1] stood at -4%.
